S2 tox = reduces viability in counter-screen for ATXN expression inhibitors. S2 cells (HEK-293 line with an ATXN2-luciferase reporter) viability, CellTiter-Fluor protease fluorescence, 24 h. 0.49% of 400,000 active. Potency, µM (doses to about 56.7 µM), most hits filed as cytotoxic; further: potency means the concentration at half of the fitted maximal effect; nearly all actives have a fitted effect of over 40% in size
DRD3 antagonist = blocks the human D3 dopamine receptor | D3R cells, DiscoveRx beta-arrestin luminescence, antagonist mode; hits give low values | max response, negative = inhibition, % | 2.5% of 360,000 active | P35462 | AID 652054; in the data active means max response below about -50%; inconclusive means no clear call, values can overlap the other calls; further: on the % scale 0 is the no-effect control and ±100 the full control effect
Target sequence (P35462 whole entry, looked up): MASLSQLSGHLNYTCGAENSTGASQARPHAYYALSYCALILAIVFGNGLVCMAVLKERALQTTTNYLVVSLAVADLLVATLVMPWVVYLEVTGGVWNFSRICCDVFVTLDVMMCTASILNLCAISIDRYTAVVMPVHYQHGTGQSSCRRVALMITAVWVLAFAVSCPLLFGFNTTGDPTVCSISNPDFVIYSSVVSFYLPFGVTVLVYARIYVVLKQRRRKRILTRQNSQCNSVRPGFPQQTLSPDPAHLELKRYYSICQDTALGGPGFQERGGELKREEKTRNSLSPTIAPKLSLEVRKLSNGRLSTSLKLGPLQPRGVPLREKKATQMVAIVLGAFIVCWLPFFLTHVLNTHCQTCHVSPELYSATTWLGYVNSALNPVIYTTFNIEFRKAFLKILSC
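Cells plated overnight at 1500 cells/well, then exposed to library compounds with dopamine controls for 90 minutes at 37 degrees C. DiscoveRx reagent added for 30–60 minutes at room temperature; luminescence read, quantitative HTS format.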
D3 ag = D3 dopamine receptor (human) agonism; P35462; D3R DiscoveRx beta-arrestin cells, luminescence, 90 min; max activation, %; 0.58% of 410,000 active; AID 652048; in the data active means max activation above about 30%; further: 0% is about no effect
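Agonist-mode cell screen: cells plated at 1500/well and incubated overnight at 37 °C, then exposed to library compounds for 90 min at 37 °C. Detection reagent was added for 30–60 min at room temperature, and luminescence was read.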
HepG2 tox = HepG2 cytotoxicity, counter-screen for TGF-b inhibitors | 0.76% of 410,000 active | Potency, µM (highest dose often 46.1 µM), inactives show top-dose activity change, negative = cytotoxicity, most hits filed as cytotoxic | HepG2 CAGA-GFP viability, ATP luminescence, 18 h | AID 588856; further: potency means the concentration at half of the fitted maximal effect
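CellTiter-Glo luminescence gave cytotoxicity after 18 hours at 37 degrees C. The cells were HepG2 CAGA-GFP in 1% FBS DMEM, stimulated with 500 pg/mL TGF-beta after compound addition. %Activity was normalised to no-cell wells (complete cell-killing) and DMSO (no toxicity), and curves were fitted and classified.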
ATXN2 expr inh = ATXN2 expression inhibition | AID 1745845 | 0.72% of 360,000 active | HEK-293 ATXN2-luciferase reporter, luminescence, 24 h | Potency, µM (doses to about 57 µM), inactives show top-dose activity change, negative = inhibition, most hits filed as inhibitors; further: potency means the concentration at half of the fitted maximal effect; on the % scale 0 is the no-effect control and ±100 the full control effect; nearly all actives have a fitted effect of over 55% in size
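qHTS (up to 57 uM final) was run with 24 h compound exposure of reporter cells at 37 °C. Each well was multiplexed: SteadyGlo luminescence measured ATXN2-luciferase expression after a fluorogenic Gly-Phe-AFC viability readout (25 uM final).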
TGFb inhibitor = TGF-b pathway inhibition; Potency, µM (titrated, usually from 46.1 µM), without a hit: at the highest dose activity, negative = inhibition, usual class: inhibitors; HepG2 CAGA-GFP TGF-b/SMAD3 reporter, GFP fluorescence, 18 h; TGF-beta stimulated, 500 pg/mL final; 1.2% of 410,000 active; AID 588855; further: potency means the concentration at half of the fitted maximal effect; on the % scale 0 is the no-effect control and ±100 the full control effect; nearly all actives have a fitted effect of over 65% in size
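HEPG2 CAGA-GFP reporter cells (1000/well, DMEM with 1% FBS) received compounds, then recombinant TGF-beta at 500 pg/mL final for 18 hours at 37 degrees C. Per-cell GFP summed per well was normalised to unstimulated and stimulated DMSO controls before curve fitting.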
The depositor's hits bear a star; i = inactive; u = inconclusive; x = not tested or not shown; ! = not active in a repeat; [ ] = another dose, or the depositor's remark. The list is not random: actives were taken first. Their share in the collection is about 4.7%. Unless noted, the call rests on the fitted dose curve; in most records, active means well fitted curve in the direction sought with a large enough effect; inconclusive means small, poorly fitted or top-dose-only effect, or another doubt; inactive means no such curve, though single readings can be large; an effect the other way counts as inactive or inconclusive.

SMILES	S2 tox	DRD3 antagonist	D3 ag	HepG2 tox	ATXN2 expr inh	TGFb inhibitor
O=C(CSc1nc2ccccc2nc1Cc1ccc(Cl)cc1)Nc1ccc2c(c1)OCO2	x	x	-12	-7%	x	-29%
CCCCCCCCNS(=O)(=O)CCNCc1ccco1	i	-5	37*	-9%	-3%	-20%
CCCn1c2ccccc2c2cnn(CC(=O)NCCc3ccc(OCC)c(OCC)c3)c(=O)c21	x	x	9	-21%	x	-5%
N#C/C(=N\Nc1cccc(C(F)(F)F)c1)C(=O)c1ccsc1	i	-6	6	-81%	x	10µM*
CC(C)Cn1c(=O)c2ccccc2n2c(CCC(=O)N3CCN(c4ccccc4)CC3)nnc12	x	x	0	4%	x	-28%
Cc1ccc(SCC(Cc2ccccc2)N2CCN(CC(C)C)CCC2=O)cc1 (centres undefined)	x	x	x	-20%	x	-1%
C=CS(=O)(=O)O	i	x	-24	x	x	x
CC1CCN(c2ccc(NC(=O)Cc3ccccc3)cc2)CC1	i	-8	-23	-12%	-3%	-9%
Cc1ccc(NC2=C/C(=N/S(=O)(=O)c3cccs3)c3ccccc3C2=O)cc1	7.9µM*	-72*	-12	4µM*	7.9µM*	u
CCC(=O)N[C@H]1CC[C@H](C(=O)N(C)c2ccc(-c3nc4ccccc4o3)cc2)C1	x	x	x	x	23%	x
COc1ccc(CNC(=O)CN2C(=O)CSc3ccc(S(=O)(=O)N4CCC(C)CC4)cc32)cc1	x	x	-14	-5%	x	-6%
Cc1ccc2c(c1)C(=O)C(=O)N2Cc1ccc(F)cc1	u	u	-32	-19%	-13%	u
O=c1c(Cl)c2oc3ccccc3nc-2c2ccccc12	i	22	11	-48%	-3%[11.3 µM]	5µM*
Cc1cc(C)cc(OCC(=O)N2CCC(c3nc4ccccc4o3)CC2)c1	x	x	11	-26%	x	0%
COc1ccccc1/C=C/CN1CCC(Oc2cc(C(=O)NC3CC3)ccc2OC)CC1	u	-77*	-7	20%	x	27%
N#CC(=C(O)COC(=O)CCC1CCCCC1)c1nc2ccccc2[nH]1	x	8	4	16%	20µM*	-5%
COC(=O)C1=C(C)N(Cc2ccccc2)C(=NCC(C)C)N[C@H]1c1cccc(C(F)(F)F)c1	u	5	3	-119%	u	u
CC(=O)Nc1cccc(Oc2ncnc3scc(-c4ccc(C)cc4)c23)c1	32µM*	68	13	-27%	u	u
COC1CCCN(Cc2cn(C)nc2-c2ccc(Oc3ccccc3)cc2)C1 (centres undefined)	i	-52*	-3	-18%	-11%	-3%
CC(C)N(C(=O)CSc1cn(CC(=O)N2CCCCCC2)c2ccccc12)C(C)C	x	x	-1	-24%	x	13µM*
O=C(O)C1CCN(S(=O)(=O)c2ccc(N3CCCC3C(=O)O)c([N+](=O)[O-])c2)CC1 (centres undefined)	i	-82*	-20	-1%	-2%	5%
N#CC(C#N)=C1C=CC=CN1/C(=C\c1ccco1)C(=O)c1ccc(-c2ccccc2)cc1	u	-92*	-11	11µM*	u	7.1µM*
N#Cc1c(NC(=O)CSc2ncn[nH]2)sc2c1CCCC2	u	-2	1	-38%	u	1%
Cc1ccc(NC(=O)Cn2c(=O)n(Cc3nc(C)no3)c(=O)c3cc4c(cc32)OCO4)c(Cl)c1	i	x	7	8%	4%	-6%
Cc1c(NC(=O)c2ccc(N3CCCC3)c([N+](=O)[O-])c2)cccc1-c1nc2ccccc2s1	i	-51*	-32	3%	2%	u
SMILES	S2 tox	DRD3 antagonist	D3 ag	HepG2 tox	ATXN2 expr inh	TGFb inhibitor
Cc1cc(C(=O)COC(=O)c2cc(O)c3ccccc3c2O)c(C)n1CC1CCCO1 (centres undefined)	u	-7	5	-30%	-17%	14µM*
CC(C)(C)OC(=O)N1CCC(c2c(C(=O)N3CCOCC3)cnn2-c2cccc(F)c2)CC1	i	x	74*	-2%	10%	-5%
CCOC(=O)C(=CNc1ccc(O)c(C(=O)OC)c1)C(=O)OCC	i	159	57*	-7%	-12%	0%
COc1cccc(CNC(=O)CCc2c(C)c3cc4c(C)c(C)oc4cc3oc2=O)c1	x	x	-30	-17%	x	-25%
CC1CCCCN1S(=O)(=O)c1ccc(C(=O)Nc2nnc(-c3ccncc3)o2)cc1 (centres undefined)	i	6	1	-31%	u	u
CN(C)c1nc(C=C(C#N)C#N)c(Cl)n1-c1ccc(F)cc1	22µM*	-64*	-19	8.9µM*	u	5µM*
O=C(Nc1nc(-c2ccc(S(=O)(=O)N3CCOCC3)cc2)cs1)c1ccccc1	u	11	9	-30%	u	-19%
NC(=S)N/N=C/c1ccccc1OC(=O)/C=C/c1ccccc1	u	-7	-1	4µM*	1.8µM*	7.1µM*
COc1ccccc1NC(=O)COc1ccc(-c2nn(C)c(=O)c3ccccc23)cc1	i	10	4	-1%	u	7.9µM*!
CCOC(=O)c1nnn(-c2nonc2N)c1-c1ccc(OC)cc1	i	-54*	3	-5%	-2%	0%
COc1ccc(C)cc1NC(=O)c1ccc(CN2CCN(c3ccccc3)CC2)cc1	i	u	20	-17%	45%	-3%
O=C1NC2(C=Cc3c(ccc4ccccc34)O2)Oc2ccccc21 (centres undefined)	u	-51*	-4	-25%	-27%	-1%
COc1ccc(C(NC(=O)C2CCN(CCCOc3ccccc3)CC2)c2cccs2)cc1 (centres undefined)	i	-75*	-12	-51%	-14%	u
COC(=O)c1c(NC(=O)CCCOc2cccc(C)c2)sc2c1C(C(=O)OC)CC2 (centres undefined)	x	x	15	-8%	x	u
CCC1CCCCN1S(=O)(=O)c1ccc(C(=O)Nc2nnc(-c3ccccc3Cl)o2)cc1 (centres undefined)	u	-86*	8	2%	u	-6%
COc1ccccc1N1CCN(C(=O)CCc2nnc3n(C)c(=O)c4sccc4n23)CC1	i	x	-8	-13%	3%	-27%
C[C@@H]1CC=CC=CC=CC=C[C@@H](O[C@@H]2O[C@H](C)[C@@H](O)[C@H](N)[C@H]2O)C[C@@H]2O[C@](O)(C[C@@H](O)C[C@@H]3O[C@@H]3C=CC(=O)O1)C[C@H](O)[C@@H]2C(=O)O	x	x	x	x	13%	x

High-throughput results: PubChem, National Center for Advancing Translational Sciences (NCATS)
